Rows were chosen to be rich in hits. Some 2.7% of all compounds tested hit in one or more screens of this group.
eIF4E 4G PPI: blocks eIF4E binding to eIF4G. P63073+Q04637. TR-FRET eIF4E-eIF4GI(517-606) binding, 2 h. inhibition, % at 21.7 µM. hit rate 0.37% among 220,000;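 active = inhibition above about 30%, limit read from the data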;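 note: 0% = full FRET control wells and 100% = background wells lacking eIF4GI fragment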
Bim-Mcl-1: disrupts Bim peptide binding to human Mcl-1 | inhibition, % at 10 µM | Q07820 | hit rate 0.1% among 190,000 | AID 1009 | Bead-based flow cytometry, Bim peptide-Mcl-1 binding; in the data active = inhibition above about 40%;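 note: 0% = no compound tracer wells and 100% = peptide blocker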
14-3-3 Bad inh: disrupts binding of bovine 14-3-3 zeta to phospho-Bad peptide | P63103 | TR-FRET 14-3-3zeta/Dy647-pBad peptide displacement, 1 h | inhibition, % at 21.7 µM | hit rate 0.71% among 220,000;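 active = inhibition above about 70%, limit read from the data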;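 note: 0% = full 14-3-3 plus peptide FRET controls and 100% = background without 14-3-3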
Pf gametocyte: kills late stage P. falciparum gametocytes. hit rate 0.065% among 150,000. AID 743093. P. falciparum stage V gametocytes, ATP luminescence, 24 h. inhibition, % at 10.9 µM;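 active = inhibition above the mean plus 3 SD of compounds within the control limits, set per campaign, cut at about 38% in these data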;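 note: 0% = DMSO wells and 100% = medium only without gametocytes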
Mcl1-Noxa inh: disrupts binding of human Mcl-1 to Noxa peptide; Q07820; TR-FRET Mcl-1/Noxa peptide binding, 2 h; inhibition, % at 21.7 µM; hit rate 1.5% among 220,000;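 active = compounds that cut the protein-peptide binding signal by more than 50% relative to plate controls in a single-dose test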;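 note: His-tagged Mcl-1 with rhodamine Noxa BH3 peptide and terbium anti-His antibody; 0% = Mcl-1 plus Noxa peptide wells and 100% = peptide-only wells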
Mcl1-Bid inh: disrupts binding of human Mcl-1 to Bid peptide. Q07820. TR-FRET Mcl-1/Bid-Dy647 peptide binding, 1536-well. inhibition, % at 21.7 µM. hit rate 0.97% among 220,000;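 active = compounds that cut the binding signal by more than half at the single screening dose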;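 note: His-tagged Mcl-1 with europium anti-His antibody binding Bid BH3 peptide; 0% = Mcl-1 plus peptide wells and 100% = peptide-only wells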
* marks the source's active call; other numbers are inactive results; . = not tested or not shown; [ ] = remark or other dose.

SMILES	eIF4E 4G PPI	Bim-Mcl-1	14-3-3 Bad inh	Pf gametocyte	Mcl1-Noxa inh	Mcl1-Bid inh
c1ccc(C(CN2CCOCC2)c2ccccc2)cc1	1	0	84*	18	13	45
Cc1sc(NC(=O)Cn2nc(C(F)(F)F)cc2C)c(C(=O)OC(C)C)c1C	31*	-4	-10	.	-7	-42
COc1cc(C(=O)Nc2ccc(N(C)C)cc2)cc(OC)c1OC	10	2	1	.	78*	-100
CC(C)Sc1ccc([N+](=O)[O-])cc1C(=O)Nc1ccncc1	9	.	-10	-3	-12	-4
COc1ccc(Br)cc1C(=O)Nc1ccccc1N1CCCC1	.	.	.	-2	.	.
O=C(Cc1cccs1)Nc1ccc(F)cc1	.	.	.	9	.	.
COc1cc(/C=C2\SC(c3ccccc3)=NC2=O)cc(Cl)c1O	7	0	-24	0	73*	-75
O=C1/C(=C/c2cccs2)Sc2ccccc21	-4	75*	-9	-2	38	10
O=C1C2CCCCC2C(=O)N1c1nccs1 (configuration not stated)	.	.	.	4	.	.
CCCNC(=S)NCCN1CCCCC1	10	1	73*	.	14	38
Nc1ccc(N2CCCCC2)cc1N1CCCCC1	19	0	68	17	76*	-15
O=C(CN1CCN(c2cccc(C(F)(F)F)c2)CC1)Nc1cccc(C(F)(F)F)c1	0	5	74*	.	13	12
Nc1[nH]n(-c2ccccc2)c(=O)c1N=Nc1ccccc1	-1	.	-3	12	3	-21
CC(=O)Nc1ccc2sc(C)nc2c1	64*	.	3	13	6	18
Cc1cc2cc(CNC(=O)c3ccc(Br)o3)ccc2n1C	-15	.	7	.	59*	-81
COc1cc(/C=N/NC(=O)c2ccc([N+](=O)[O-])cc2Cl)cc(Br)c1O	17	9	6	8	82*	-42
CC(C)Cc1nnc(NC(=O)Cc2cccs2)s1	30	2	40	10	56*	-54
COc1ccc(S(=O)(=O)N2CCOCC2)cc1NC(=O)Cn1nnc2ccccc2c1=O	-1	-5	3	-18	13	-2
C=CCn1c(SCCOc2ccc(OC)cc2)nnc1C(C)NC(=O)c1ccc(OC)cc1 (configuration not stated)	2	-2	-4	.	8	-44
COc1ccc(C(=O)N/C(=C\c2ccccc2)C(=O)Nc2ccccc2C(=O)O)cc1	.	.	.	11	.	.
CCc1nnc(NS(=O)(=O)c2ccc(NC(=O)c3cc4ccccc4oc3=O)cc2)s1	-5	-7	-1	-11	64*	8
CCCCCCn1c(SCC(=O)Nc2cc(C)on2)nc2ccccc2c1=O	-20	-1	-9	-9	.	-13
Cc1cc(C)cc(NC(=O)NN2C(C)CCCC2C)c1 (configuration not stated)	-5	-1	-14	-11	-1	-20
NC(=O)C1CCN(C2=C(Cl)C(=O)c3ccccc3C2=O)CC1	18	16	7	10	88*	27
CC1(C)C2CCC(C2)C1(C)NC(=O)CN1CCN(Cc2ccccc2)CC1 (configuration not stated)	-2	-3	72*	11	29	37
O=C(NNc1c2ccccc2nc2ccccc12)c1ccc(O)cc1O	0	-1	14	.	68*	55*
COc1ccc(C2CC(=O)c3cnc(Nc4cc(C)cc(C)c4)nc3C2)cc1 (configuration not stated)	-6	4	76*	3	9	-9
CN(C)c1ccc(-n2cccc2)cc1	12	.	1	-12	62*	-104
CCc1nnc(NS(=O)(=O)c2ccc(NC(=O)OC)cc2)s1	1	.	-5	0	19	4

Assay outcomes as filed in PubChem.
